Most compounds without a hit are left out; they make up all but 5.4% or so of the library.
M18AAP inhibitor: PfM18AAP enzyme inhibition; recombinant PfM18AAP, H-Glu-NHMec fluorogenic cleavage; inhibition, % at 7.35 µM; 290,000 tested, 1.2% active; AID 1822;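 active = inhibition above the campaign mean inhibition over all tested compounds plus 3 SD, cut at about 28% in these data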;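 also: 0% = plate median of test compound wells and 100% = 2 mM ZnCl2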
beta cell repl: inducers of beta-cell replication in MIN6 cells; proliferation, % at 10 µM; MIN6 cells proliferation, ATPlite luminescence, 48 h; cells starved in 0.2% serum; 100% = growth in 10% serum; 330,000 tested, 0.29% active;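 active = compounds whose signal lies at least 3.5 SD above the mean of all wells on their plate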;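 also: 0% = DMSO-treated cells in low-serum medium and 100% = 10% serum control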
Granule exo inh: blocks lytic granule exocytosis. AID 651702. 360,000 tested, 0.66% active. TALL-104 LAMP-1 surface exposure, flow cytometry; cells stimulated with thapsigargin and PMA. inhibition, % at 10 µM;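 active = inhibition above about 55%, limit read from the data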
SMARCA2 activ: activators of SMARCA2 function; MG213 cells, MMTV-luciferase reporter, dexamethasone, overnight; 370,000 tested, 1% active; AID 652017; activation, % at 9.1 µM; in the data active = activation above about 7.8%;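 also: 0% = vehicle wells and 100% = reference activator wells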
GASC-1 inh: inhibitors of human GASC-1 (JMJD2C) demethylase. AID 2099. 330,000 tested, 0.069% active. GST-JMJD2C(1-420) H3K9me3 demethylation, DELFIA europium. inhibition, % at 2.35 µM;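 active = more than half of a compound's replicate wells show inhibition beyond 50%, single wells judged on their own value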;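 also: signal counts dimethyl H3K9 product captured on neutravidin plate; 0% = median of DMSO wells and 100% = 0.3 times that DMSO median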
Target sequence (Q9H3R0 1-420 limits assumed): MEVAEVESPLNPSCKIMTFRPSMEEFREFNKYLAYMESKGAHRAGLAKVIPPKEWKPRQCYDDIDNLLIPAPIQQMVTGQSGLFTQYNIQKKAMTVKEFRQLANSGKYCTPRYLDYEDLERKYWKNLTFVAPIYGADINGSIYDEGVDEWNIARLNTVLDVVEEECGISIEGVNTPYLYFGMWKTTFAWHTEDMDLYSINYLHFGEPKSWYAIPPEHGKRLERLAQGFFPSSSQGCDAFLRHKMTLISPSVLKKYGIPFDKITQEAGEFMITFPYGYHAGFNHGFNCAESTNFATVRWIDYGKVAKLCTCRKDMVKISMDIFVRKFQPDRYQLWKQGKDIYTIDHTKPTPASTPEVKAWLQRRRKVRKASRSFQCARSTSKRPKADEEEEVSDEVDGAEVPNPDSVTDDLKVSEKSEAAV
ALR inh: human ALR oxidase inhibition via reduced H2O2; purified ALR, DTT oxidation, H2O2 HRP-luminol luminescence; inhibition, % (concentration not given with the values); 290,000 tested, 3.8% active;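 active = mean replicate inhibition above about 79%, with every replicate also reaching it, limit read from the data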
Granule exo CP1: blocks lytic granule exocytosis. AID 651954. 1,500 tested, 11% active. shares compounds with Granule exo inh. inhibition, % at 10 µM. TALL-104 cells, LAMP-1 externalization, flow cytometry; stimulated with PMA plus thapsigargin; in the data active = inhibition above about 60%;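 also: 0% = stimulated vehicle wells and 100% = unstimulated wells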
Numbers without * were called inactive; / = no result given.

SMILES | M18AAP inhibitor | beta cell repl | Granule exo inh | SMARCA2 activ | GASC-1 inh | ALR inh | Granule exo CP1
CCC(=C(c1ccc(OC)cc1)c1ccc(OC)cc1)c1cn(CC(O)CN2CCN(C)CC2)c2ccccc12 (stereo unspecified) | -3 | / | 89* | -2 | -5 | -19 | 83*
O=[N+]([O-])c1ccc(N2N=C(c3ccccc3)CC2c2ccccc2O)cc1 (stereo unspecified) | 3 | -5 | 58* | -4 | -3 | 14 | 28
CSc1nc(C(C)C)ccc1CNC(=O)CC(C)c1ccccc1 (stereo unspecified) | -5 | -5 | 63* | -3 | -4 | -13 | -4
COc1ccc(NC(=O)CSc2nnc(C3CCCCC3)n2N)c(OC)c1 | 0 | 0 | -1 | -1 | 3 | -13 | /
CCc1ccc2nc(N(CCCN(C)C)C(=O)c3ccc(S(=O)(=O)N4CCCc5ccccc54)cc3)sc2c1 | 0 | -7 | 56* | -2 | -11 | -13 | 23
COc1ccccc1/C=C/CN1CCCC(CO)(CCc2ccccc2)C1 (stereo unspecified) | 3 | -4 | 58* | -3 | -26 | -2 | -5
Cc1c(CN2CCC(CO)(CCOc3ccccc3)CC2)[nH]c2c(Cl)cccc12 | 0 | -6 | 92* | -3 | -7 | / | 13
COc1ccc(NC(=O)C2C(c3ccccc3)C2(Cl)Cl)c(OC)c1 (stereo unspecified) | -7 | -4 | 66* | -2 | -31 | -17 | -14
NC1(N2SC(S)=C3CCCC=C32)CCCCC1 | / | / | / | -2 | / | / | /
O=C(/C=C/c1ccc(F)cc1)c1cc(Br)ccc1O | 2 | -6 | -3 | 2 | 8 | -7 | /
O=C(CCS(=O)(=O)c1ccccc1)N(CCCN1CCOCC1)c1nc2ccc(F)cc2s1 | / | -7 | 58* | 2 | -12 | 28 | -7
CC(=O)c1ccc(-c2cccc3nccn23)cc1 | / | / | 0 | -2 | / | / | /
O=C(CN1CCN(C(C(=O)Nc2cc(C(F)(F)F)ccc2Cl)c2ccccc2)CC1)NC1CC1 (stereo unspecified) | / | / | 80* | -4 | / | / | -4
O=C(CSc1ncnc2ccccc12)N1CCCC1 | 2 | 0 | -5 | 0 | 3 | 31 | /
COc1ccccc1-n1c(SCC(=O)NCc2ccc3c(c2)OCO3)nc2cc([N+](=O)[O-])ccc21 | 19 | -5 | 95* | 0 | 5 | -6 | 0
CC(=O)OCCCN(C)CC/C=C1/c2ccccc2CSc2ccccc21 | / | -4 | 62* | -1 | -2 | -10 | -15
NC(=O)SCC(=O)Nc1ccc(Cl)cc1 | 25 | -6 | 78* | -1 | -12 | 99* | -6
COc1cc(/C=C2\CCC/C(=C\c3ccc(O)c(OC)c3)C2=O)ccc1O | 15 | -5 | 16 | -3 | 6 | / | /
Cc1cc(=O)[nH]c(SCC(=O)Nc2ccc(Cl)cc2)n1 | / | / | / | -5 | / | / | /
O=S(=O)(CC(CN1CCCCC1)N1CCCCC1)c1ccc2ccccc2c1 (stereo unspecified) | 2 | / | 68* | -7 | -9 | / | 7
O=C(O)c1ccc(O)cc1O | / | 0 | 7 | -5 | 10 | -19 | /
O=C(Nc1ccccc1[N+](=O)[O-])NC1CCCCN(Cc2ccc(Cl)cc2)C1=O (stereo unspecified) | / | / | / | -3 | / | / | /
Nc1c(C(=O)N2CCOCC2)cnn1Cc1ccccc1 | / | / | / | -2 | / | / | /
CCOC(=O)C(C)(C)CC#CCN(CC#Cc1ccccc1)S(=O)(=O)c1ccc(C)cc1 | / | / | / | -6 | / | / | /
CN(Cc1ccc(C#CCCO)cc1)CC1CCCN(CCc2ccc(Cl)cc2)C1 (stereo unspecified) | 0 | -4 | 70* | -2 | -2 | / | -10
CCCCNC(=O)C[C@@H]1C(=O)N(Cc2ccc(OC)cc2)C2=CCN(C(=O)OC(C)(C)C)C[C@]21C(=O)OCC | / | / | / | -1 | / | / | /
O=C(O)Cc1sc(=O)[nH]c1O | / | / | 97* | -5 | / | / | -14
CC(=O)CCc1oc2c([N+](=O)[O-])cccc2c1-c1ccc(C)o1 | -18 | 3 | 72* | -3 | -15 | 21 | -5
CC1CCN(C(=O)c2ncn3c2C(=O)N[C@H](C)C3)CC1 | / | / | / | -2 | / | / | /

From PubChem
